Bioassay records (PubChem)
A selection: hits, their analogues and other compounds. The true share with any hit is near 2%.
TR SRC2 fluor cs = Total Fluorescence Counterscreen for Inhibitors of the Interaction of Thyroid Hormone Receptor and Steroid Receptor Coregulator 2. TRb/SRC2 Texas Red total fluorescence interference. Potency, µM (titrated, usually from 106 µM). 0.29% of 280,000 active. AID 1479, 2009; active = well fitted curve in either direction with a large enough effect; inconclusive = small, poorly fitted or top-dose-only effect
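Human TRβ ligand-binding domain (0.6 uM) and Texas Red SRC2 peptide (20 nM) in Tris buffer with 1 uM T3 and 5% DMSO were incubated with pinned compound for 5 hr at ambient temperature. Total fluorescence was computed as S + 2P (555/632 nm).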
TRb SRC2 PPI = qHTS for Inhibitors of the Interaction of Thyroid Hormone Receptor and Steroid Receptor Coregulator 2 | Thyroid hormone receptor beta (Homo sapiens), P10828 | TRbeta-SRC2 peptide binding, fluorescence polarization; receptor liganded with 1 µM T3 | Potency, µM (doses to about 106 µM), hits mostly inhibitors | 0.065% of 280,000 active | AID 1469, 2008; also: nearly all actives have a fitted effect of over 50% in size
Target sequence (P10828 whole entry, looked up): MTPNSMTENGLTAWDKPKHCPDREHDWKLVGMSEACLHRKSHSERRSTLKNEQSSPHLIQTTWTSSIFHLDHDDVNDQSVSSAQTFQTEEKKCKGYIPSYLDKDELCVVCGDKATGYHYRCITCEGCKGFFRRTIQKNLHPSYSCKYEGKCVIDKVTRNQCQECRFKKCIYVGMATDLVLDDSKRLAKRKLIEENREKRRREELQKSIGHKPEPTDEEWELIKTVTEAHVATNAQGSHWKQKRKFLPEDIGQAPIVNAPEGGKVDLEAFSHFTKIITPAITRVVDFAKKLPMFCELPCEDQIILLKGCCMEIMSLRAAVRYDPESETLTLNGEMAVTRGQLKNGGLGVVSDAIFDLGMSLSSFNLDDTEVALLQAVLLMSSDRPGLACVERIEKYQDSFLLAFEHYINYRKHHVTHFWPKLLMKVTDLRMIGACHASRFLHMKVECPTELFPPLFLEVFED
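Binding of a 20-amino-acid Texas Red SRC2 peptide (20 nM) to TRb ligand-binding domain (0.6 uM) with agonist T3 at 1 uM was followed by fluorescence polarization after a 5 hr room-temperature incubation.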
JMJD2E inh = qHTS Assay for Inhibitors of Human Jumonji Domain Containing 2E (JMJD2E); Lysine-specific demethylase 4E (Homo sapiens), B2RXH2; JMJD2E catalytic domain, FDH-coupled NADH fluorescence (FDH is formaldehyde dehydrogenase); Potency, µM (highest dose often 57.1 µM), hits mostly inhibitors; 1.6% of 230,000 active; active = well fitted inhibition curve with a large enough effect, not every such curve was filed as active; inconclusive = small, poorly fitted or top-dose-only effect, or another doubt; inactive = no such curve, though single readings can be large or run the other way; also: nearly all actives have a fitted effect of over 50% in size
HTT aggregate = qHTS Multiplex Assay to Identify Dual Action Probes in a Cell Model of Huntington: Aggregate Formation (GFP) | 1.1% of 220,000 active | Potency, µM (highest dose often 46.1 µM), actives largely listed as inhibitors | PC12 HttQ103-GFP aggregates, Acumen cytometry, 40 h; also: nearly all actives have a fitted effect of over 60% in size
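Read-out: GFP aggregate count by laser scanning cytometer (488 nm excitation, 500-530 nm emission, 1–25 µm objects >6 SD above background). Cells: PC12, inducible HTTex1-Q103-GFP, 100 nM tebufenozide; compounds titrated.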
FBPA coupling cs = qHTS Assay for Inhibitors of Fructose-1,6-bisphosphate Aldolase from Giardia Lamblia: Coupling assay counterscreen; coupling enzyme system counterscreen, AmpLite Red fluorescence; activity change, negative = inhibition, % at 58.2 µM, hits read low; 0.67% of 290,000 active; AID 2472, 2010; in the data active = activity change below about -30%
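Coupling enzymes only (glyceraldehyde-3-phosphate) + compound, at 57.5 uM final, 10 min RT; add substrate/coupling/AmpLite Red mix, 20 min RT; fluorescence ex 525/em 598 nm. Actives flag coupling-system interference.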
HTT cytoprotect = qHTS Multiplex Assay to Identify Dual Action Probes in a Cell Model of Huntington: Cytoprotection (ATP); PC12 HTT-Q103 induced, cytoprotection, ATP luminescence, 40 h; Potency, µM (titrated, usually from 56.4 µM), actives largely listed as activators; 0.14% of 230,000 active; AID 1471, 2008; also: nearly all actives have a fitted effect of over 45% in size
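Readout: ATPlite luminescence (ATP level). Model: stable PC12, inducible Htt exon1 Q103-GFP. Inducer: tebufenozide, 100 nM final. Compounds: dose series. No G418 in medium.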
Large screens that a line does not name were inactive; [ ] = another dose, or the depositor's remark. Unless noted, calls follow the shape of the dose curve; as a rule, active = well fitted curve in the direction sought with a large enough effect; inconclusive = small, poorly fitted or top-dose-only effect, or another doubt; inactive = no such curve, though single readings can be large; an effect the other way counts as inactive or inconclusive.

Nc1cc2ccncc2c2ccccc12	JMJD2E inh inconclusive, HTT aggregate 0.35µM
Nc1nnc(CC(=O)N/N=C/c2cc([N+](=O)[O-])cc(Br)c2O)s1	JMJD2E inh 11µM, HTT cytoprotect inconclusive
Cc1cc(N)c2ccccc2n1	none
Cn1c(Oc2ccc(F)cc2)c(C=O)c2ccccc21	none
CCS(=O)(=O)c1ccc(OC)c(N=Nc2ccc(O)c3ncccc23)c1	JMJD2E inh 17.8µM, HTT aggregate 7.94µM
c1ccc(CCNc2ncnc3ccccc23)cc1	HTT aggregate 1.8µM
COc1cccc(-c2nc(-c3ccc(-c4ccccc4)nc3OC)no2)c1	none (no result: JMJD2E inh, HTT aggregate, FBPA coupling cs, HTT cytoprotect)
CC(=O)c1cccc2c(O)c(C3=Nc4ccccc4C3=O)[nH]c12	JMJD2E inh inconclusive, FBPA coupling cs -48
COc1cccc(-c2nnc3n2N=C(c2c(OC)cccc2OC)CS3)c1OC	none (no result: JMJD2E inh, HTT aggregate, HTT cytoprotect)
O=C(C1CCCN(S(=O)(=O)c2cccs2)C1)N1CCN(c2cccc(Cl)c2)CC1 (centres undefined)	none (no result: JMJD2E inh, HTT aggregate, FBPA coupling cs, HTT cytoprotect)
O=C(c1ccco1)[C@@H]1[C@@H]2C(=O)N(c3ccc(Br)cc3)C(=O)[C@@H]2C2c3ccccc3C=CN21 (some centres undefined)	FBPA coupling cs -40
O=C(NC1CCCCC1)C(c1ccc(F)cc1)N(Cc1ccco1)C(=O)Cn1nnc2ccccc21 (centres undefined)	none
Cc1ccc(NCC(=O)N=Nc2c(O)[nH]c3ccc([N+](=O)[O-])cc23)cc1	TR SRC2 fluor cs inconclusive, JMJD2E inh inconclusive, FBPA coupling cs -31
CCOC(=O)c1cnc(-n2nc(C)cc2C)nc1NNc1nc(-c2ccccc2)cc(-c2ccccc2)n1	HTT aggregate 10µM
CCOC(=O)c1ccc2c(c1)N(C)C(=O)c1ccccc1S2	none (no result: TR SRC2 fluor cs, TRb SRC2 PPI, JMJD2E inh, HTT aggregate, HTT cytoprotect)
CC(C)N(C)CCOC(=O)/C=C/c1ccccc1	none
c1csc(-c2nn3c(C4COc5ccccc5O4)nnc3s2)c1 (centres undefined)	JMJD2E inh 32µM
CC(=O)N(C1=C(N)C(=O)c2ccccc2C1=O)c1ccccc1	FBPA coupling cs -34 (no result: TR SRC2 fluor cs, TRb SRC2 PPI, JMJD2E inh, HTT aggregate, HTT cytoprotect)
COC(=O)[C@](C)(N)Cc1ccc(O)cc1	none (no result: TR SRC2 fluor cs, TRb SRC2 PPI, JMJD2E inh, HTT aggregate, FBPA coupling cs)
O=C(NCC1CCCO1)c1coc2nc3ccccc3nc12 (centres undefined)	JMJD2E inh inconclusive
CCn1c(=O)c2cc(C(=O)Nc3cc(C)c(Cl)cc3OC)sc2c2ccccc21	none (no result: JMJD2E inh, HTT aggregate, FBPA coupling cs, HTT cytoprotect)
CC(=O)Oc1c(C)cc(O)c2ccccc12	JMJD2E inh inconclusive, HTT aggregate 14µM, FBPA coupling cs -32
OCCN1CCN(c2nc(-c3ccccc3)c3cc(Br)ccc3n2)CC1	none (no result: TR SRC2 fluor cs, TRb SRC2 PPI, JMJD2E inh, HTT aggregate, HTT cytoprotect)
COCCCNC(=O)c1ccccc1Oc1ccccc1	none
CC(C)(C)Nc1oc(-c2ccccc2)nc1-c1ccc(C(F)(F)F)cc1	none (no result: HTT aggregate, HTT cytoprotect)
COc1cc2ccccc2cc1C(=O)Nc1cccc(-c2nc3cc(C)c(C)cc3o2)c1	none (no result: JMJD2E inh, HTT aggregate, FBPA coupling cs, HTT cytoprotect)
O=C(/C=C/c1ccc(OCc2ccccc2)c(OCc2ccccc2)c1)c1cccnc1	TR SRC2 fluor cs 1122µM[quencher]
CCc1cc2c(cc3c(=O)n(CC(=O)N4CCCCC4)ncn32)s1	none (no result: JMJD2E inh, HTT aggregate, FBPA coupling cs, HTT cytoprotect)
OCCN1CCN(c2ncnc3ccc(Br)cc23)CC1	HTT aggregate 4.47µM
Cc1ccccc1NC(=O)CSc1nc(-c2cccs2)nc2cc(=O)[nH]n12	none (no result: JMJD2E inh, HTT aggregate, FBPA coupling cs, HTT cytoprotect)
COc1ccc2cc3c(N)nn(C(=O)c4cccc([N+](=O)[O-])c4)c3nc2c1	HTT aggregate 3.5µM
